Measurements published in PubChem BioAssay (NCI).
The panel holds about 79,000 compounds, 15% with a hit somewhere; the sample as a whole holds those more often. Values without a mark were called inactive. Active and inactive are the calls of the source. Cut-off read from the data, not from the text of the source: active = growth inhibition above about 70%; inactive = the rest. Where a SMILES comes first, the peptide text is derived from it. [ ]: non-standard residue; d: D form. Ac5c = NC1(C(=O)O)CCCC1

Assays:
[1] = NCI Yeast Anticancer Drug Screen. Data for the rad50 strain (AID 155);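 note: 0% = growth of vehicle-only cultures of the same strain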; details: S. cerevisiae rad50 strain growth inhibition; at 50.0 µM; active compounds read high
Method in brief: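 Genetically altered yeast (DNA repair pathway); compound treatment; growth inhibition vs vehicle ctrl.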

[2] = NCI Yeast Anticancer Drug Screen. Data for the mec2-1 strain (AID 157); details: S. cerevisiae mec2-1 strain, at 50.0 µM, active compounds read high
Method in brief: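 Mutant yeast (mec2-1) grown with compound; growth inhibition relative to vehicle control reported.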

[3] = NCI Yeast Anticancer Drug Screen. Data for the sgs1 mgt1 strain (AID 161);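 note: 0% = growth of cultures given vehicle only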; details: S. cerevisiae sgs1 mgt1 strain, at 50.0 µM, active compounds read high
Method in brief: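 Percent growth inhibition was derived by comparing compound-exposed mutant yeast with vehicle-exposed cultures. The strain carries alterations in DNA damage repair.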

[4] = NCI Yeast Anticancer Drug Screen. Data for the cln2 rad14 strain (AID 165);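 note: 0% = growth equal to vehicle treated cultures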; details: S. cerevisiae cln2 rad14 strain, at 50.0 µM, active compounds read high
Method in brief: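 Readout is yeast growth inhibition versus vehicle-treated controls, using a strain with cln2 and rad14 alterations exposed to compound.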

[5] = NCI Yeast Anticancer Drug Screen. Data for the bub3 strain (AID 167); details: S. cerevisiae bub3 mutant strain, at 50.0 µM, active compounds read high
Method in brief: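 Yeast carrying a defined mutation is treated with each compound, and growth is compared with that of vehicle-exposed cells to give inhibition.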

[6] = NCI Yeast Anticancer Drug Screen. Data for the mlh1 rad18 strain (AID 175); details: S. cerevisiae mlh1 rad18 strain growth inhibition; at 50.0 µM; active compounds read high
Method in brief: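 Genetically defined yeast (DNA repair-deficient) exposed to compounds; growth inhibition determined relative to vehicle.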

| Compound | growth inhibition [1] | growth inhibition [2] | growth inhibition [3] | growth inhibition [4] | growth inhibition [5] | growth inhibition [6] |
| --- | --- | --- | --- | --- | --- | --- |
| Nc1[nH]c(=O)ncc1[N+](=O)[O-] | 2.5% | -4.1% | 5.9% | -25.4% | -16.2% | -0.65% |
| N#C/C(=C\c1ccc2c(c1)OCO2)C(=O)N/N=C/c1ccc2c(c1)OCO2 | 4.6% | 17.3% | 5.4% | -13.7% | -0.1% | 2.95% |
| COC(=O)c1ncn(Cc2ccccc2)c1O (tested in a mixture with another compound) | 8.7% | -2.2% | 8.55% | 16.3% | 8.15% | 36% |
| CS1(=O)=NC(=O)C(N2C(=O)c3ccccc3C2=O)CC1 (configuration not stated) | 0.6% | 4.9% | -0.95% | -17.4% | 13.2% | 5.5% |
| CCCOc1cncc(C)n1 | 8% | 19.1% | -3.75% | -3.85% | 13.6% | 9.95% |
| CO[C@H]1C[C@H]2CC[C@@]1(C)C2(C)C | 8.85% | 12.6% | 3.7% | -18.9% | 0.4% | -5.55% |
| O=C1OC(=O)C(Cl)=C1Cl | 16.6% | -10.5% | 28.8% | 10.7% | 9.4% | 22.3% |
| C=C1C2C[C@@H]3OC4CC5O[C@]6(CC5OC4C(C)C3OC(=O)CC3CC[C@@H]4OC5C7OC8C[C@](CCC9CC(=C)[C@H](CCC(C[C@H]1C)O2)O9)(OC7C4O3)O[C@@H]85)C[C@@H]1O[C@@]2(CC(C)[C@@H]3OC(CC(=O)CCO)C(O)C[C@@H]3O2)CC(C)[C@@H]1O6 (some centres not stated) | 84.5% (active) | 88.5% (active) | 88.6% (active) | 84.5% (active) | 87.5% (active) | 87.3% (active) |
| CCOC(=O)C1=CN(Cc2ccccc2)C2ON=C(c3ccc(Cl)cc3)C2C1 (configuration not stated) | 0.05% | 2.3% | -11.8% | -2.35% | -0.75% | -0.6% |
| NC1=Nc2ncccc2C(=O)NN1 | -17.4% | 19.5% | 8.1% | 17.8% | 12.7% | 24.8% |
| COC(=O)c1nnn(-c2ccc(Cl)cc2C)c1N | -17.8% | -1.95% | 16.7% | 29.7% | -15.6% | 21.2% |
| CCOC(=O)C1SC(=Nc2ccc(OC)c(OC)c2)N=C1C (configuration not stated) | 17.9% | 4.2% | 50.3% | 4.95% | 29.9% | 1.4% |
| C[N+]1(C)CCOC(O)(c2ccccc2)C1 (configuration not stated) | -29.6% | -34% | -27.4% | -2.85% | -59.1% | -18.6% |
| COc1ccc(CC(=O)OCC2CCCO2)cc1OC (configuration not stated) | -8.5% | -1.25% | 9.9% | -20.6% | 5.6% | 4% |
| O=C(O)COc1c(Cl)cc(Cl)c2cccnc12 | 28.9% | -3.85% | -15.7% | -16.9% | -63.2% | -4.45% |
| COc1ccc(/C(=N/NS(=O)(=O)c2ccc([N+](=O)[O-])cc2)C2COC(=O)C2)cc1OC (configuration not stated) | 6.15% | -9% | 3.25% | -13.4% | 14% | 2.25% |
| O=C1c2cn[nH]c2N=C(Nc2ccccc2)C1N=Cc1ccc([N+](=O)[O-])cc1 (configuration not stated) | -32.6% | -45.2% | -13.8% | 12.5% | -24.3% | -17.9% |
| CCC(C)CCC(=O)C(C)C=O (configuration not stated) | -0.8% | -7.3% | 3% | -5.9% | -6.2% | -3.85% |
| Cc1ccccc1OCC(C)OC(N)=O (configuration not stated) | 6.1% | -11.4% | 2.1% | -16.4% | 7% | 6.15% |

| Compound | growth inhibition [1] | growth inhibition [2] | growth inhibition [3] | growth inhibition [4] | growth inhibition [5] | growth inhibition [6] |
| --- | --- | --- | --- | --- | --- | --- |
| CSc1ccc2c(=O)c(C(=O)O)c[nH]c2c1 | -0.05% | 15.7% | 5.25% | 1.75% | 10.3% | 5.85% |
| COc1c([N+](=O)[O-])ccc(C(OC(C)=O)OC(C)=O)c1OC(C)=O | 33.9% | 23.1% | 55.8% | 2.35% | 31.9% | 29.4% |
| COc1cc(O)c(C(C)c2ccccc2)cc1N=NC(N)=O (configuration not stated) | 17.1% | 16.4% | 19.3% | 32.8% | 43.4% | 45.5% |
| CCN(CC)CCSc1ccnc2cc(Cl)ccc12 | 16.3% | 23.1% | 52.8% | 47.5% | 36% | 21.8% |
| NC1(C(=O)NC2(C(=O)O)CCCC2)CCCC1 (H-[Ac5c]-[Ac5c]-OH) | 8.75% | 2.85% | 0.8% | -6.65% | -42.9% | 40.4% |
| NC(=O)NOCC(N)C(=O)O (configuration not stated) | -7.2% | 1.8% | 1.15% | -41.3% | 5.35% | -2.9% |
| COc1cc(C)c(O)c(C/C=C(\C)CC2=C[C@@]3(C)CCC[C@@]3(C)[C@]3(CC(O)C(C)(C)O3)O2)c1 (some centres not stated) | 21.1% | 6.2% | -8.5% | 4.75% | 4.95% | 10% |
| c1ccc(P(CCCP(c2ccccc2)c2ccccc2)c2ccccc2)cc1 | -15.7% | 21.4% | -24.6% | 38.4% | -0.05% | -15.8% |
| Cn1cc(S(=O)(=O)NC(=O)Nc2ccc(Cl)cc2)c(=O)c2ccc(Cl)cc21 | 21.6% | 20.8% | 23.1% | -17.5% | 33.2% | 8.75% |
| CC(=O)O/N=C1\C=Cc2c(no[n+]2[O-])C1=O | -8.9% | -20.3% | -0.7% | 12.1% | -12.5% | -5.35% |
| Cc1nn(C(=O)c2c(-c3ccccc3)noc2C)c(C)c1N=Nc1cc(C(F)(F)F)cc(C(F)(F)F)c1 | -6.2% | -8.85% | -2.9% | 20.5% | -2.7% | 0.6% |
| O=C(O)C1CCCCC1C(=O)NCc1ccco1 (configuration not stated) | 5.25% | 4.55% | 4.05% | 3.7% | 25.4% | 0.05% |
| S=C(Nc1ccc(I)cc1)SCc1ccc2c(c1)OCO2 | 32.5% | 14.4% | 25.5% | 32.2% | -3.65% | 23.8% |
| CCCCCCCCCC1(C(=O)OCC)OC1(C)C (configuration not stated) | 8.55% | -15.8% | 5.75% | 10.5% | 15.2% | -11.8% |
| CCN(CC)C(=O)c1c2nc3c(C(=O)N(CC)CC)ccc(C)c3oc-2c(C)c(=O)c1N | 24.6% | 7.35% | 7.85% | 19.9% | 0.9% | 20.2% |
| COc1cc(NC(C)CCCNC(C)C)c2nccc(C)c2c1 (configuration not stated) | 17.4% | 16.3% | 20.9% | 3.25% | 11.6% | 27.9% |
| CCCC(=O)c1ccccc1 | 35.5% | 3% | 19.9% | 15% | 26.1% | 21.9% |
| c1csc(-c2cc(-c3cccs3)c(-c3ccsc3)s2)c1 | -46.8% | -43.4% | -32.2% | -26.2% | -19.5% | -46% |
